High-throughput results from PubChem BioAssay.
KB-3-1 cytotox – qHTS assay for MDR1-selective chemotherapeutics: Primary screen using the parental adenocarcinoma cell KB-3-1 | Potency, µM (top dose mostly 46.1 µM), usual class: cytotoxic | 400,000 compounds, 1.4% hits | AID 1347075, 2019 | KB-3-1 viability, CellTiter-Glo ATP luminescence, 72 h; also: % is scaled to controls: 0 for no effect and ±100 for the full control effect; nearly all actives have a fitted effect of over 60% in size
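Multi-concentration cytotoxicity screen in KB-3-1 cells grown in DMEM lacking phenol red with 10% FBS. After 72 h at 37 °C with compound, ATP-dependent luminescence was recorded.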
MCF10A rereplic – A quantitative high throughput screen for small molecules that induce DNA re-replication in MCF 10a normal breast cells. Potency, µM (top dose mostly 46.1 µM), inactives show top-dose activity, positive = re-replication, hits mostly activators. 350,000 compounds, 2.9% hits. AID 624296, 2012. MCF 10A DNA re-replication, Hoechst nuclear intensity, 48 h; also: % of control where 0% means no effect; nearly all actives have a fitted effect of over 50% in size
HT1080 IDH1KD tx – qHTS for induction of synthetic lethality in tumor cells producing 2HG: qHTS for the HT-1080-IDH1KD cell line; AID 686971, 2013; HT-1080 IDH1 knockdown viability, ATP luminescence, 48 h; 360,000 compounds, 2% hits; Potency, µM (doses to about 46.1 µM), for the others: top-dose activity, negative = toxicity, usual class: cytotoxic;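 also: 0% = DMSO wells and -100% = cell-free medium wells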
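Knockdown cells (IDH1KD HT-1080) received compounds 2 h after plating at 750 cells/well and were kept 48 h at 37 °C in 5% FBS RPMI. A CellTiter-Glo luminescence read gave % activity for curve fitting.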
HT1080-NT tox – qHTS for induction of synthetic lethality in tumor cells producing 2HG: qHTS for the HT-1080-NT fibrosarcoma cell line. 360,000 compounds, 1.6% hits. AID 686970, 2013. Potency, µM (doses to about 46.1 µM), for inactives: at the top dose activity, negative = less viability, hits mostly cytotoxic. HT-1080-NT fibrosarcoma viability, CellTiter-Glo ATP luminescence, 48 h;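 also: NT is the 2HG producing partner of a matched IDH1 knockdown line; 0% = DMSO-treated cells and -100% = media-only wells without cells; nearly all actives have a fitted effect of over 55% in size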
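HT-1080-NT fibrosarcoma cells (2HG-overproducing), 750 cells/well in RPMI with 5% FBS, dosed after 2 h and incubated 48 h at 37C. CellTiter-Glo luminescence normalized to DMSO and no-cell wells; concentration-response curves fitted and classed.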
SW480 rerep – A quantitative high throughput screen for small molecules that induce DNA re-replication in SW480 colon adenocarcinoma cells. 340,000 compounds, 1.8% hits. AID 624297, 2012. Potency, µM (top dose mostly 46.1 µM), without a hit: top-dose re-replication activation, actives largely listed as activators. SW480 DNA re-replication, Hoechst DNA content imaging, 48 h; also: % of control where 0% means no effect; nearly all actives have a fitted effect of over 55% in size
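Readout is total intensity of Hoechst-stained nuclei, excited at 405 nm and collected at 500-530 nm. Compound treatment lasted 48 hr at 37 C in 5% CO2 before staining.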
KB-V1 cytotox – qHTS assay for MDR1-selective chemotherapeutics: Primary screen using the drug-selected MDR subline cells KB-V1. 400,000 compounds, 3.4% hits. KB-V1 MDR cells viability, CellTiter-Glo, 72 h. Potency, µM (doses to about 46.1 µM), actives largely listed as cytotoxic. AID 1347076, 2019; also: % is scaled to controls: 0 for no effect and ±100 for the full control effect; nearly all actives have a fitted effect of over 60% in size
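Cells of the MDR subline KB-V1 are plated, dosed with compound at multiple concentrations, and incubated 72 h at 37 degrees C; CellTiter-Glo is then added and luminescence read after 10 min.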
Starred values were filed as active, the others as inactive; i = inactive; ? = inconclusive; . = no result shown; [ ] = another dose, or the depositor's remark. Hits are enriched below; roughly 8% of the tested compounds scored in any of these assays. Calls follow the shape of the dose curve; as a rule, active = well fitted curve in the direction sought with a large enough effect; inconclusive = small, poorly fitted or top-dose-only effect, or another doubt; inactive = no such curve, though single readings can be large; an effect the other way counts as inactive or inconclusive. Potency is read from the fitted curve at half-maximal effect.

SMILES	KB-3-1 cytotox	MCF10A rereplic	HT1080 IDH1KD tx	HT1080-NT tox	SW480 rerep	KB-V1 cytotox
COCCN(C(=O)CCl)C(C(=O)NC1CCCCC1)c1ccccc1C (centres undefined)	13µM*	?	13µM*	?	13µM*	21µM*
Cc1ccc(-c2cn3c(n2)sc2cc(C(=O)NCCCc4ccccc4)ccc23)c(C)c1	i	.	.	.	.	i
CCOc1ccc(-c2csc(-c3c(N)c(C(=O)c4ccc5c(c4)OCO5)n4ccccc34)n2)cc1	i	.	.	.	.	?
Cc1ncc(CN2CCCC(C(=O)Nc3ccc(-c4cccc(F)c4)cc3)C2)cn1 (centres undefined)	i	10%	?	-29%	?	i
COc1ccc2nc(NC(=O)C3CCN(S(=O)(=O)c4cccc5nsnc45)CC3)sc2c1	?	?	?	-11%	-4%	1.6µM*
Cc1ccccc1/C=N/Nc1ccnc2cc(Cl)ccc12	?	18µM*	?	?	?	16µM*
COc1ccc2[nH]c3c(N4CCc5ccccc5C4)ncnc3c2c1	2.6µM*	3.7µM*	10µM*	2.3µM*	?	2.6µM*
CCOc1cc(CNCCSc2nnnn2C)cc(Br)c1OCc1ccccc1	?	15µM*	?	?	?	?
O=C(c1ccc(COc2ccc(Br)cc2)o1)N1N=C(C(F)F)CC1(O)C(F)F (centres undefined)	i	?	21µM*	?	-2%	i
CCc1ccc(C2CC(=O)c3c([nH]c(C(=O)OC4CCC(C)CC4)c3C)C2)cc1 (centres undefined)	i	.	.	.	.	i
CCOc1ccc(-c2nc(N)ncc2Oc2cccc(OC)c2)c(O)c1	?	30%	?	-25%	-2%[9.22 µM]	?
COc1ccc(CCN(C)C(=O)COc2ccc(C(=O)c3ccccc3)cc2)cc1OC	i	1%	-6%	-8%	2%	i
N=c1c2c(-c3ccccc3)c(-c3ccccc3)oc2ncn1CCCN1CCOCC1	?	12µM*	-22%	-30%	?	23µM*
O=C(Nc1ccc(-c2cscn2)cc1)C1CCCN(Cc2ccccc2)C1 (centres undefined)	?	?	?	?	29µM*	i
Cn1c(=O)c2c(nc(N3CCCCC3)n2CCSc2nc3ccccc3s2)n(C)c1=O	i	15%	-8%	2%	-4%	?
COc1cccc(CSc2nc3n(n2)C(c2cccc(F)c2)C(C(=O)Nc2ccccc2C)=C(C)N3)c1 (centres undefined)	i	.	.	.	.	?
CCOC(=O)c1c(CC(C)C)csc1/N=C/C1C(=O)CCCC1=O	i	?	?	?	16µM*	i
Cc1ccc(NC(=O)c2ccc(-n3cccn3)c([N+](=O)[O-])c2)cc1	i	1%	-1%	-4%	-11%	23µM*
COc1ccc(-c2cc(C(=O)OCC(=O)Nc3ccc4c(c3)OCO4)c3ccccc3n2)cc1	i	-2%	-7%	-13%	-1%	i
CCOC(=O)c1sc2cccc(F)c2c1S(=O)(=O)N1CCN(c2cccc(Cl)c2)CC1	i	.	.	.	.	i
Cc1nc(-n2nc(C)c(CCC(C)C)c2C)sc1C(=O)Nc1ccc(Cl)cc1	i	.	.	.	.	i
COc1cccc(-c2cnc3c(NC=O)cc(-c4ccc(O)c(OC)c4)cn23)c1	?	.	?	?	.	i
O=C(CSc1nnc(-c2c[nH]c3ccccc23)n1CC1CCCO1)Nc1ccc2c(c1)OCCO2 (centres undefined)	i	29µM*	-1%	1%	0%	i
Clc1ccc(-c2nn3c(-c4cc(-c5ccccc5)n[nH]4)nnc3s2)cc1	i	.	.	.	.	?
Cc1oc(-c2ccc(Cl)cc2)nc1CN1CCC(C(=O)NCc2ccco2)CC1	i	15%	-2%	-25%	?	9.2µM*
SMILES	KB-3-1 cytotox	MCF10A rereplic	HT1080 IDH1KD tx	HT1080-NT tox	SW480 rerep	KB-V1 cytotox
COc1ccccc1NC(=O)N(Cc1ccco1)Cc1cc2ccc(C)c(C)c2[nH]c1=O	5.8µM*	7.3µM*	2.6µM*	3.7µM*	18µM*	5.8µM*
CCc1ccc(C(=O)NNc2ccc(Cl)cc2)cc1	?	18%	6.5µM*	?	?	i
CC(C)CN(CCNC(=O)c1cc(-c2ccc(Cl)s2)nc2ccccc12)CC(C)C	i	.	.	.	.	i
O=C(CS(=O)c1ccc(C(F)(F)F)cc1[N+](=O)[O-])Oc1ccccc1 (centres undefined)	?	7.3µM*	16µM*	16µM*	?	?
CCOc1ccc(-c2nc3c(c(CC)nn3-c3ccccc3)c3cc(OC)c(OC)cc23)cc1	i	.	.	.	.	i
C=CCn1c2ccccc2c(=O)c2cc(C#Cc3cc(OC)cc(OC)c3)ccc21	i	?	-2%	11%	6.5µM*	i
CCC1CCCCN1CCCNC(=O)c1ccc2c(c1)sc1nc(-c3ccc(F)cc3)cn12 (centres undefined)	i	.	.	.	.	i
CCC(C)NC(=O)CC(NS(=O)(=O)c1ccc(C)cc1)c1ccc(OC)cc1 (centres undefined)	i	-81%	11%	0%	-692%	8.2µM*
O=Nc1c(O)n(Cc2cccc(Cl)c2)c2ccccc12	i	?	18µM*	15µM*	12%	i
Cc1ccc(NC2=CC(=O)CC(c3ccc(Cl)cc3)C2)cc1 (centres undefined)	i	25%	-5%	-5%	10%	?
Cc1nc(C)c(C(=O)NCCC(c2ccccc2)c2ccccc2)o1	?	-2%	-29%	-17%	12%	8.2µM*
Cc1ccc(C)c(C(=O)N(Cc2nc(-c3ccc(Cl)cc3)no2)C(C)C)c1	i	23µM*	-18%	0%	2%	i
CC(C)CNS(=O)(=O)c1ccc(CCC(=O)Nc2cc(Cl)ccc2Oc2ccccc2)cc1	?	16%	-41%	-25%	7.3µM*	i
COc1cccc(OCCCn2c(-c3ccc(Cl)cc3)nc3ccccc3c2=O)c1	i	.	.	.	.	i
Cc1cccc(NC(=O)CN(C)S(=O)(=O)c2ccc3c(c2)c(=O)n(C)c(=O)n3C)c1C	i	.	.	.	.	i
